3CLpro inhibitor = SARS-CoV 3CLpro protease inhibition. P0C6X7. recombinant SARS-CoV 3CLpro, quenched FRET peptide cleavage. inhibition, % at 6 µM. hit rate 0.14% among 290,000. AID 1706; in the data active = inhibition above about 12%
BoNT A protease = BoNT A light chain protease inhibition. multiplex microsphere protease substrate cleavage, flow cytometry. hit rate 0.17% among 360,000. inhibition, % at 10 µM
Anthrax LF inh2 = inhibitors of Bacillus anthracis lethal factor protease | P15917 | multiplex microsphere protease cleavage assay, LF | inhibition, % at 10 µM | hit rate 0.12% among 360,000 | AID 588501
Autofluor counter = compound fluorescence in toxin protease inhibitor counterscreen; compound autofluorescence counterscreen, microsphere flow cytometry; hits give high values; hit rate 3.1% among 360,000; fluorescence intensity (concentration not given with the values); AID 624483; in the data active = fluorescence intensity above about 16000; inconclusive = no clear call, values can overlap the other calls
CCHFV vOTU inh = CCHFV vOTU protease inhibition; Pep-AMC fluorescence; hit rate 0.55% among 370,000; inhibition, % at 11.5 µM; in the data active = inhibition above about 30%
BoNT F protease = blocks Botulinum neurotoxin F light chain protease; Multiplex microsphere protease cleavage assay, flow cytometry; inhibition, % at 10 µM; hit rate 0.22% among 360,000; in the data active = inhibition above about 35%, passing the limit was not always enough; inconclusive = no clear call, values can overlap the other calls
Of the large screens only hits and unclear results are named; the others gave an inactive call. Only some compounds are listed: those with a hit (about 3.9% of all), similar ones and a draw of the others. Cut-off read from the data, not from the text of the source, unless noted: active = inhibition above about 30%; inconclusive = no clear call, values can overlap the other calls; inactive = below that.

CC(C)(C)c1ccc(OCCCn2ccnc2)cc1	none
Cn1c(CSCc2ccc(Cl)cc2)nnc1SCC(=O)Nc1nccs1	Autofluor counter 16354
CCC(C)[C@H](NC(=O)NCc1cccs1)C(=O)OC (stereo not given in full)	none
CC1CC(=O)c2cnc(Nc3ccccc3)nc2C1 (stereo not given)	Autofluor counter 22489
CCOC(=O)C1=C(C)NC(C)=C(C(=O)OCC)C1C(=O)O	BoNT A protease inconclusive, Autofluor counter 20924
O=S(=O)(c1ccc(OC(F)(F)F)cc1)N1CCC(O)(c2cccc(C(F)(F)F)c2)CC1	none
O=C(Nc1ccc(S(=O)(=O)NCCc2ccccc2)cc1)c1ccco1	Autofluor counter 23096 (no result: CCHFV vOTU inh)
CCOC(=O)c1c(NC(=O)C(C)Sc2cccc[n+]2[O-])sc2c1CCN(Cc1ccccc1)C2 (stereo not given)	BoNT A protease 45 (no result: CCHFV vOTU inh)
CC(OC(=O)C1=COCCO1)C(=O)NC1CCCC(C)C1C (stereo not given)	none (no result: 3CLpro inhibitor)
O=C(O)CCCCCNC(=O)CCn1nnc2ccccc2c1=O	BoNT A protease inconclusive, Autofluor counter 21187
Cc1ccc2c(c1)sc1nc(=O)n(-c3ccc(Cl)c(Cl)c3)c(=O)n12	BoNT A protease inconclusive, Autofluor counter 22447
CCn1c(=N)c(S(=O)(=O)c2ccc(C)cc2)cc2c(=O)n3ccccc3nc21	none (no result: BoNT A protease, Anthrax LF inh2, Autofluor counter, BoNT F protease)
O=C(Nc1cc(C(=O)N2CCCC2)ccc1N1CCCC1)C1CC1	BoNT A protease inconclusive, Autofluor counter 22662
COc1ccc(N2C(=O)CSC23CCCCC3)cc1	Autofluor counter 21829
Cc1ccc(/C=N\Nc2cn[nH]c(=O)c2Cl)cc1	Autofluor counter 23558
CCCCNC(=O)N1CCCC1C(=O)Nc1cccc(OC)c1 (stereo not given)	none (no result: 3CLpro inhibitor, BoNT A protease, Anthrax LF inh2, Autofluor counter, BoNT F protease)
CS(=O)(=O)N1N=C(c2ccc(Br)cc2)CC1c1ccc2c(c1)OCO2 (stereo not given)	Autofluor counter 25156 (no result: CCHFV vOTU inh)
Cc1ccc(Nc2c3c(nc4ncnn24)CCC3)cc1	Autofluor counter 23876
Clc1ccccc1-c1nn2c(-c3cc(-c4ccccc4)n[nH]3)nnc2s1	none (no result: 3CLpro inhibitor, BoNT A protease, Anthrax LF inh2, Autofluor counter, BoNT F protease)
CC1=C(C(=O)Nc2ccccc2)C(c2ccc(C)cc2)N=C(Nc2nc3ccccc3o2)N1 (stereo not given)	Autofluor counter 23563
COc1ccc(-c2noc(CCCC(=O)Nc3ccc(C(N)=O)cc3)n2)cc1OC	none
CN1CCN(C(=O)C2CCC(=O)N(CCc3cccc(F)c3)C2)CC1 (stereo not given)	Autofluor counter inconclusive
CCc1sc(C(=O)Nc2ccsc2C(=O)OC)cc1Br	Autofluor counter 16369 (no result: 3CLpro inhibitor)
O=c1[nH]c2ccsc2c(=O)n1-c1ccc(F)c(Cl)c1	BoNT A protease inconclusive, Autofluor counter 17764
O=C(NC(=O)c1cccc(OC(F)(F)C(F)F)c1)OC1CCS(=O)(=O)C1 (stereo not given)	Autofluor counter 24101
COc1ccc(NC(C)C(=O)Nc2ccc(C(C)(C)C)cc2)cc1Cl (stereo not given)	none
C[C@H](CO)N1C[C@H](C)[C@H](CN(C)C(=O)NC2CCCCC2)Oc2cc(-c3cccnc3)ccc2S1(=O)=O	none (no result: 3CLpro inhibitor)
O=[N+]([O-])c1ccc(NCCCN2CCC(C(O)(c3ccccc3)c3ccccc3)CC2)cc1	none (no result: 3CLpro inhibitor, BoNT A protease, Anthrax LF inh2, Autofluor counter, BoNT F protease)
Cc1ccc(Cl)cc1N1CCN(C(=O)C2CCC(=O)N2C(C)C)CC1 (stereo not given)	none
CC(Nc1nc(N2CCCCC2)nc2ccccc12)c1ccccc1 (stereo not given)	BoNT A protease inconclusive, Autofluor counter 21408
COc1ccc(NC(=O)NCc2ccccn2)cc1OC	Autofluor counter 19081
CCCCN1C(=O)NC(NS(=O)(=O)c2ccc(N)cc2)(C(F)(F)F)C1=O (stereo not given)	Autofluor counter 19835
CC1CCN(S(=O)(=O)c2cccc(C(=O)NCc3ccco3)c2)CC1	Autofluor counter 23763
CC(C)[C@H](NC(=O)NCCc1ccc(Cl)cc1)C(=O)O	BoNT A protease inconclusive, Autofluor counter 17382
CCOC(=O)C1CCN(Cc2ccccc2C(F)(F)F)CC1	none
Cc1cccc(NC(=O)CSc2nnc(-c3cnccn3)n2Cc2ccco2)c1	BoNT A protease inconclusive, Autofluor counter 23296
CCNS(=O)(=O)c1ccc(NC(=S)NCC2CCCO2)cc1 (stereo not given)	none
O=C(Nc1ccccc1)/C(=C/c1ccc([N+](=O)[O-])cc1)NC(=O)c1ccco1	none
O=C1c2cccc3c([N+](=O)[O-])ccc(c23)C(=O)N1c1ccccn1	none
COc1ccc(C2N(C(=O)N3CCOCC3)CCN2S(=O)(=O)c2ccc(C)cc2)cc1 (stereo not given)	Autofluor counter 22397
COc1cc(/C=N/Nc2ccc3ccccc3c2)ccc1OC(=O)c1ccco1	none
C=CCNC(=O)CN(C(=O)Cc1ccc(Cl)nc1)c1cccc(Br)c1	none (no result: 3CLpro inhibitor, BoNT A protease, Anthrax LF inh2, Autofluor counter, BoNT F protease)
COC(=O)[C@H](CC(C)C)NC(=O)Nc1ccc2c(c1)OCCO2	Autofluor counter 22561
O=C(O)Cn1cc(C(=O)c2ccccc2)c2ccccc21	Autofluor counter 18398
O=C(O)c1cc(NC(=O)c2ccc3c(c2)C(=O)N(Cc2ccccc2)C3=O)cc(C(=O)O)c1	none
COc1ccc(C(=O)NCC(=O)Nc2ccc(F)cc2)cc1OC	BoNT A protease inconclusive, Autofluor counter 16515
CCSc1ccccc1C(=O)NCc1ccc2c(c1)OCO2	Autofluor counter 17574
Cc1cc(C)n(CCNC(=O)C2CCC(=O)N(CCc3cccc(F)c3)C2)n1 (stereo not given)	none
O=C(NCCO)c1ccc(Cl)c(Cl)c1	none
NC(=S)N/N=C/c1cc([N+](=O)[O-])ccc1Cl	none
Cc1ccc(C)c(Cn2cnc3c(nnn3-c3ccc(F)cc3)c2=O)c1	Autofluor counter 16844
COc1ccc(/C=C2\C(=O)NCC(=O)N2Cc2ccccc2)cc1	Autofluor counter inconclusive
COc1ccc(CN(CC#Cc2ccc(C)cc2)C(N)=NC(=O)CCc2ccccc2)c(OC)c1	none (no result: 3CLpro inhibitor, BoNT A protease, Anthrax LF inh2, Autofluor counter, BoNT F protease)
COc1ccc(C(C(=O)NC2CCCC2)N(C(=O)c2snc(-c3ccc(F)cc3)c2N)c2cccc(F)c2)cc1 (stereo not given)	Autofluor counter 23994
CCC(=NCc1ccco1)c1c(O)n(C)c(=O)n(C)c1=O	none
COc1ccccc1CNC(=O)c1ccc(CS(=O)(=O)c2ccccc2OC)o1	Autofluor counter 22833
CCCN(C(=O)c1cc(S(=O)(=O)N2CCCCCC2)ccc1OC)C1CCS(=O)(=O)C1 (stereo not given)	none (no result: 3CLpro inhibitor)
COC(=O)c1cc(OC)c(OC)cc1NC(=O)C1CCC(=O)N1S(=O)(=O)c1ccc(C)cc1 (stereo not given)	none
Cc1ccc(CNC(=O)C2CC(=O)OC23CCCC3)c(C)c1 (stereo not given)	Autofluor counter 16440
O=C(CNS(=O)(=O)c1ccc(Cl)cc1)NC1CCCCC1	none (no result: 3CLpro inhibitor, BoNT A protease, Anthrax LF inh2, Autofluor counter, BoNT F protease)
CCOC(=O)c1nn(-c2ccccc2)c(=O)c2c(N)scc12	CCHFV vOTU inh 37
Cc1ccsc1C(=O)N1CCC1(C)C(=O)NCC(C)(C)C (stereo not given)	none (no result: 3CLpro inhibitor)
CCOC(=O)N1CCN(C(=O)CSc2ccccc2)CC1	Autofluor counter 23877
COc1ccc(S[C@]2(C(=O)N3CCN(c4ncccn4)CC3)CC(=O)N(c3ccccc3)[C@@H]2c2ccc(OC)cc2)cc1	none (no result: 3CLpro inhibitor, BoNT A protease, Anthrax LF inh2, Autofluor counter, BoNT F protease)
COc1ccc2cc(C#N)c(SCC(=O)NNC(=O)Cc3ccccc3)nc2c1	Autofluor counter 19935
O=C(CN1CCN(c2ccc(F)cc2)CC1)Nc1ccc(S(=O)(=O)N2CCOCC2)cc1	none
